What was measured:
Assay in all cases: log2 ratio of Biotin-Ahx-Ub-VS probe labelling (fragment/DMSO); higher = less target engagement (more negative = stronger competition), active = hit call of the paper (q ≤ 0.05, log2 ratio ≤ -1)
Settings in all cases: compound concentration: 200 uM; treatment time: 3 h
USP34 = USP34 (UniProt Q70CQ2)
Outline: (§1)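 HEK293T lysate (495 µg per sample, in Tris/CHAPS/IGEPAL buffer with protease inhibitors) was treated in triplicate with fragment at 200 µM or with DMSO for 3 h. It was then treated with Biotin-Ahx-Ub-VS (0.5 µM final) for 1 h. Labelled DUBs were NeutrAvidin-enriched, digested with LysC and trypsin, and run by diaPASEF LC-MS/MS. Spectronaut label-free quantities were global-median-normalised. Values are average log2 ratios fragment/DMSO by unpaired t-test, using proteins with ≥2 unique peptides.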

USP36 = molecular target: T1, USP36 (UniProt Q9P275)
T1 sequence (whole entry): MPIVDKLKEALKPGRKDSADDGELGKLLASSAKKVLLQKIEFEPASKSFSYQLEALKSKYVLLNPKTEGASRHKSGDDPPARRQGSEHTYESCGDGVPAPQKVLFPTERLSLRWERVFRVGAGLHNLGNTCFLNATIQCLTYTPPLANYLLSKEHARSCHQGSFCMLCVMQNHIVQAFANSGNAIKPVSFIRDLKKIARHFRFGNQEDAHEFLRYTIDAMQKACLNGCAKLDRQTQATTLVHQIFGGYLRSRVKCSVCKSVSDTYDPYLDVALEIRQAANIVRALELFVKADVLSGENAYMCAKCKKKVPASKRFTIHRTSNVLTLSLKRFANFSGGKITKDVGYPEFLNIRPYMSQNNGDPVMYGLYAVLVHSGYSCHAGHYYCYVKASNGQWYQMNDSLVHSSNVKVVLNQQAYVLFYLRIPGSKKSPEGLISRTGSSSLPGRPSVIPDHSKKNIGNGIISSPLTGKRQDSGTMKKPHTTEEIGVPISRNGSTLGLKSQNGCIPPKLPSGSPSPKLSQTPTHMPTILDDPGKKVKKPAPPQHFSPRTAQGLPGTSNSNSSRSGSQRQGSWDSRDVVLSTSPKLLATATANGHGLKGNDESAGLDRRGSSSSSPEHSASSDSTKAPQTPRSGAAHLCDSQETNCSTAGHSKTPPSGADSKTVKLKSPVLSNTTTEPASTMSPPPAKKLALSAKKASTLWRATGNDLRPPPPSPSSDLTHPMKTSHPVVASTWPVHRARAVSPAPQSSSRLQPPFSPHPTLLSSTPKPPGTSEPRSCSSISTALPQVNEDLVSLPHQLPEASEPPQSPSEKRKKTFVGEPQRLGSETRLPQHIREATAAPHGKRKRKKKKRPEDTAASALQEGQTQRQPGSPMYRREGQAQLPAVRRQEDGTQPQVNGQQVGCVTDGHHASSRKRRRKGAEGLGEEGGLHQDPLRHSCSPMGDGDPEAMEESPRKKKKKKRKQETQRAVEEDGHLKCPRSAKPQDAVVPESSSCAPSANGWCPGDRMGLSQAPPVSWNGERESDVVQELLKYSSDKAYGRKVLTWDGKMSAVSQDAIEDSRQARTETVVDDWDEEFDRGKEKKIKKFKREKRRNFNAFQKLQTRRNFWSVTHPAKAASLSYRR
Outline: as §1

USP38 = molecular target: T2, USP38 (UniProt Q8NB14)
T2 sequence (whole entry): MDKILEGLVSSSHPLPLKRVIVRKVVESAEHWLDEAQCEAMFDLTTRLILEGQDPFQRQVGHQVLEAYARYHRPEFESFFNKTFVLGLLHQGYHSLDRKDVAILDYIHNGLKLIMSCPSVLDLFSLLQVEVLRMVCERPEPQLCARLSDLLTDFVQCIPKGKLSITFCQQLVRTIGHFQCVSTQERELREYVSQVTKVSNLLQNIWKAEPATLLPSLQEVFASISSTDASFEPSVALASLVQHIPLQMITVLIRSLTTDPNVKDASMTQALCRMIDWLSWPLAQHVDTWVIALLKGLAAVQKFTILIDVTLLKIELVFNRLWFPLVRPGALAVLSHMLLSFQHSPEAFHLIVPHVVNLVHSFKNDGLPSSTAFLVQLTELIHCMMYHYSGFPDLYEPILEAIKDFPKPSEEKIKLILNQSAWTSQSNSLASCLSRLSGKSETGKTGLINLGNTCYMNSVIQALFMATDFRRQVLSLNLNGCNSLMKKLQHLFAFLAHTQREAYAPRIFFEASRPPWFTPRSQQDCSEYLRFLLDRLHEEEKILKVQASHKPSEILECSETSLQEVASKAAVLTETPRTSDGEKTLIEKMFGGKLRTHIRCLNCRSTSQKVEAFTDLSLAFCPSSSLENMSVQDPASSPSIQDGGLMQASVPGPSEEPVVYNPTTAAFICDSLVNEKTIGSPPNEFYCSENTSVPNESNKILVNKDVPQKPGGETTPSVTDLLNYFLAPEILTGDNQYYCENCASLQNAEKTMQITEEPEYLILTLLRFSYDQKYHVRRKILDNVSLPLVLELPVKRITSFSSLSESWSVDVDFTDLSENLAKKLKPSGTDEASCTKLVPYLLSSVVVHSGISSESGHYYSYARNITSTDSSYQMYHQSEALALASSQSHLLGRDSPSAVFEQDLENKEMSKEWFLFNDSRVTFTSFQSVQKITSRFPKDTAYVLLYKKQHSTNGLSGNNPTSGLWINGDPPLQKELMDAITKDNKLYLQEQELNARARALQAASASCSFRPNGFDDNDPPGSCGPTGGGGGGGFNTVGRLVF
Outline: as §1

USP39 = molecular target: T3, USP39 (UniProt Q53GS9)
T3 sequence (whole entry): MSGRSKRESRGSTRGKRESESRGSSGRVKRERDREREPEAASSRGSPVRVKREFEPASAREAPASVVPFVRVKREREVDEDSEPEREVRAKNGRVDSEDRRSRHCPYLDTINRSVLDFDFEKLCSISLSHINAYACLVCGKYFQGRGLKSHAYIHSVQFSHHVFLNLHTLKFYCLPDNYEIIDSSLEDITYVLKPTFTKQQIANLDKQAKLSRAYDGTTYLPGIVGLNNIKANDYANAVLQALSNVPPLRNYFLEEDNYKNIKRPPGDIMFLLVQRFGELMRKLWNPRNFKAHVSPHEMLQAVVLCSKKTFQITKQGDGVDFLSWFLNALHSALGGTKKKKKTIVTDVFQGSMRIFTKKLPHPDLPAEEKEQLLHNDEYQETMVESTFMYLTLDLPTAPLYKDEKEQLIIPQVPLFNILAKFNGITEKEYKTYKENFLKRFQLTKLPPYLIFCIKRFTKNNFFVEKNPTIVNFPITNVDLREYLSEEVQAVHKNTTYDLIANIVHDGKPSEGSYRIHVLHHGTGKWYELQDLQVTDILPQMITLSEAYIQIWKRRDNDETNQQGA
Outline: as §1

USP4 = molecular target: T4, USP4 (UniProt Q13107)
T4 sequence (whole entry): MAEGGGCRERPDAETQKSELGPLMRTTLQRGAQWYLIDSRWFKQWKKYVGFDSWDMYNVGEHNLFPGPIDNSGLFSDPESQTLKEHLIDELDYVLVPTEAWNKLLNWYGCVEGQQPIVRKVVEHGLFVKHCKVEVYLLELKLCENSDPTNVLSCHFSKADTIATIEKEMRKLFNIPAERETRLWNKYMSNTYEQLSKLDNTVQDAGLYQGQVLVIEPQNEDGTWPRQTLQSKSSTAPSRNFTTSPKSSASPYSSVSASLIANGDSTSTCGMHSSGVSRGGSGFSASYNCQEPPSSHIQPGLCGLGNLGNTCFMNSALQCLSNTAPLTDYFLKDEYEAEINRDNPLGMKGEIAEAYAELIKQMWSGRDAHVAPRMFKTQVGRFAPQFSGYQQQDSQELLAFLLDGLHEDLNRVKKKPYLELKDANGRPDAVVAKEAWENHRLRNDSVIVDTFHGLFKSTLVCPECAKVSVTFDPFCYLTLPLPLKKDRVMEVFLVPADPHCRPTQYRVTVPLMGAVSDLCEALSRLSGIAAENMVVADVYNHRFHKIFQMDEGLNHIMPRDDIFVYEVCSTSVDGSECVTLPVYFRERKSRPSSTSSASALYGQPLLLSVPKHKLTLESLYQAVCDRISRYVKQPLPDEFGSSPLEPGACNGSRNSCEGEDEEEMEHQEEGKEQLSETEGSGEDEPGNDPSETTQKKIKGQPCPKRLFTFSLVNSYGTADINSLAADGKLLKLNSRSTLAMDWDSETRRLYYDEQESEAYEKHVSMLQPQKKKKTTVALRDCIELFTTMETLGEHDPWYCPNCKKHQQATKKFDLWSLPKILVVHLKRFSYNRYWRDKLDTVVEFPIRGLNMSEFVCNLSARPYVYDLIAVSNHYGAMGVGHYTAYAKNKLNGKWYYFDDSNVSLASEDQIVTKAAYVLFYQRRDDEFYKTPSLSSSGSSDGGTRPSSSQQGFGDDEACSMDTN
Outline: as §1

Measured: log2 ratio of Biotin-Ahx-Ub-VS probe labelling

Chain of USP34 (Q70CQ2 whole entry, the tested form may be a part): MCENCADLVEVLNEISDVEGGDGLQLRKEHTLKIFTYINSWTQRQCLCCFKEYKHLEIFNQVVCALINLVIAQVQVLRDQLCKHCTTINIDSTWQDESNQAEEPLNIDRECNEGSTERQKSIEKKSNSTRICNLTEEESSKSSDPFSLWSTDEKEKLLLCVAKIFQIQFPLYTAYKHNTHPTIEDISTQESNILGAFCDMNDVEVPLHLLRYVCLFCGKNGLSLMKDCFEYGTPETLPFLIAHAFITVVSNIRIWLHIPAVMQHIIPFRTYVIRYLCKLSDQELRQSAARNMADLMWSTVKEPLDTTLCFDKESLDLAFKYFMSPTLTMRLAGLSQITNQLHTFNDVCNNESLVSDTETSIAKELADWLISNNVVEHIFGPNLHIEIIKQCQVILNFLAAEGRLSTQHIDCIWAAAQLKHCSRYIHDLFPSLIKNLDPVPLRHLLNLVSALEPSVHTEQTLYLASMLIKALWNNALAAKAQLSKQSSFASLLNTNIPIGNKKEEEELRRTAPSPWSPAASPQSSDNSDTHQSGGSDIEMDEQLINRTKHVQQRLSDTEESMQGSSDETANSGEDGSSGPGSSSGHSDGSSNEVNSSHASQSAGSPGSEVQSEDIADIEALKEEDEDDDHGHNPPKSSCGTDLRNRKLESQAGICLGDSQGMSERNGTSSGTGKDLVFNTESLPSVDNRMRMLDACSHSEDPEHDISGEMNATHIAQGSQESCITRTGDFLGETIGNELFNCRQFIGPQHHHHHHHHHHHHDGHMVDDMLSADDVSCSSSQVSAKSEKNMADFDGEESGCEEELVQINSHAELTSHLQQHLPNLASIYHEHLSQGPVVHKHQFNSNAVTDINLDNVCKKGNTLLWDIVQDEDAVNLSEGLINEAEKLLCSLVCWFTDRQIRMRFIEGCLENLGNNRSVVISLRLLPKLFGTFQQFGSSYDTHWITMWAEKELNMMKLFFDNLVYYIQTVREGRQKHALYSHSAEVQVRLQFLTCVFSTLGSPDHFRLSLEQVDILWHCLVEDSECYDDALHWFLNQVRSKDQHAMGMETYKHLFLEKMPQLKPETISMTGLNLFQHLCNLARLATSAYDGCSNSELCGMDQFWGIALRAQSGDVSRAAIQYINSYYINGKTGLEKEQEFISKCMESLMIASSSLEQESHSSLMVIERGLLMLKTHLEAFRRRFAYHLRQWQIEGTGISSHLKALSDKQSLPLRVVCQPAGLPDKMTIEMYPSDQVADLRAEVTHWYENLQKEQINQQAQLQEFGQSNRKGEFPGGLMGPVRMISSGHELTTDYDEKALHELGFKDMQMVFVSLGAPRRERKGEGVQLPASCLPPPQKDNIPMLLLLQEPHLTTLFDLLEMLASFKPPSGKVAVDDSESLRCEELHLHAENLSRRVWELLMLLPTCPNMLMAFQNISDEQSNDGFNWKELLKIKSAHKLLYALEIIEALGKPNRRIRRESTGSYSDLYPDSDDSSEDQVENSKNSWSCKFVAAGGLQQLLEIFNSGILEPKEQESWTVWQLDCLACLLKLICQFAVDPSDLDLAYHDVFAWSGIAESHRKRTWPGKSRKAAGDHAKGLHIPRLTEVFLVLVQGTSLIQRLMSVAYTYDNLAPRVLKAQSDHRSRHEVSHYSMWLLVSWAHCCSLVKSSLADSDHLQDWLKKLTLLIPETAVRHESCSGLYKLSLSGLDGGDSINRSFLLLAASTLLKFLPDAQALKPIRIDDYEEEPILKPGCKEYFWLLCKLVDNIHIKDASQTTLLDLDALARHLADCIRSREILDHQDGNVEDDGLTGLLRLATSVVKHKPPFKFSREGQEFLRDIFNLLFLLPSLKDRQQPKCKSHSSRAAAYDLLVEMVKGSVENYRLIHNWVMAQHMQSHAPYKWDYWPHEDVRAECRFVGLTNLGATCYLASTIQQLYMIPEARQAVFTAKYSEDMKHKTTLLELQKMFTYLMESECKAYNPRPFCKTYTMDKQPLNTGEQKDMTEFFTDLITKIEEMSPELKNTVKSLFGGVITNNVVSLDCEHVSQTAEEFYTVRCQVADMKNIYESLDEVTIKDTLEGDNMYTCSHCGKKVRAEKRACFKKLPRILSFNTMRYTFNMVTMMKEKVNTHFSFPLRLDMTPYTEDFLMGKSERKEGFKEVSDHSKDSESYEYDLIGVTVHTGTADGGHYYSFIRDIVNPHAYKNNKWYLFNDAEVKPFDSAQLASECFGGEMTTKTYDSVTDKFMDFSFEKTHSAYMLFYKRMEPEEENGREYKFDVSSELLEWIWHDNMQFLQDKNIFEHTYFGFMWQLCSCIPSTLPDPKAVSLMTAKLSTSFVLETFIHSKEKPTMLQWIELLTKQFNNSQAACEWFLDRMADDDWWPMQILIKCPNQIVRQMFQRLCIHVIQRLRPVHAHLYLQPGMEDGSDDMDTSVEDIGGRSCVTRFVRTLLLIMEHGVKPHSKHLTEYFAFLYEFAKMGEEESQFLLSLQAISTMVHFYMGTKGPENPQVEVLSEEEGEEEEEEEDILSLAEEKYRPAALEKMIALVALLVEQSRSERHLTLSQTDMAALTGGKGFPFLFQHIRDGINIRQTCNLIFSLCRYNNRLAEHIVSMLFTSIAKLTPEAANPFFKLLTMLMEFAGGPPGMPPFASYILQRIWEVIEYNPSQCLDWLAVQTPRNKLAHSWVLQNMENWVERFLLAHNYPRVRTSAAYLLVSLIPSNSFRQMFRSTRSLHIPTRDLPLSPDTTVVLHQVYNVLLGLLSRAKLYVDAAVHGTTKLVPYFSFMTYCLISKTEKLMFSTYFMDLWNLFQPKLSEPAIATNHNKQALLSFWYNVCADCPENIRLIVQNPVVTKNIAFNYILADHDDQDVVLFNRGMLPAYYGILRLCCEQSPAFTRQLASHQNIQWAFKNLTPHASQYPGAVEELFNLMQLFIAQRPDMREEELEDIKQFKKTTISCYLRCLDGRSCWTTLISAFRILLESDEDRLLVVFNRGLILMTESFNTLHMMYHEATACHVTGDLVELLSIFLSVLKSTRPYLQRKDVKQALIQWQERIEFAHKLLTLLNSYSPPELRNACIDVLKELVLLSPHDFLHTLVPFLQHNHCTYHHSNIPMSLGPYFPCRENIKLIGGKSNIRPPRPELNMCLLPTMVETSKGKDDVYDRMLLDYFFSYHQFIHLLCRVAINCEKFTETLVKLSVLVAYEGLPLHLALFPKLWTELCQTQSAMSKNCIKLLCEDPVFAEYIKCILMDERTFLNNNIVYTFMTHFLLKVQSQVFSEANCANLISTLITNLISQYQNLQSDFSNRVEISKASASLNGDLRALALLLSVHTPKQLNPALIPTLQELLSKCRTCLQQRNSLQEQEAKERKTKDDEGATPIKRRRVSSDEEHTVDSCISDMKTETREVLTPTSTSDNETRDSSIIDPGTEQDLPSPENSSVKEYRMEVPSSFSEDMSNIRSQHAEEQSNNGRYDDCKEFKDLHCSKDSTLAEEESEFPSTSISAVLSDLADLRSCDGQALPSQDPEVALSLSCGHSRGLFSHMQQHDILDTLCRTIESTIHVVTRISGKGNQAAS

COc1ccc(C2CCCN2C(=O)CCl)c(OC)c1 (stereo not given)
inactive: USP34 -0.0529 | USP36 -0.129 | USP38 -0.231 | USP39 0.128 | USP4 -0.347

Reference: the supplement of paper PMC11732987, “Enantioselective OTUD7B fragment discovery through chemoproteomics screening and high-throughput optimisation” (Communications Chemistry, 2025)
